Screening data deposited in PubChem by several laboratories.
ADAM17 inh: inhibitors of human ADAM17 | P78536 | recombinant ADAM17, EDANS/DABCYL FRET peptide cleavage | inhibition, % at 6.95 µM | actives 0.83% (n = 370,000);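 active = inhibition above the mean of compounds lying between control limits plus 3 SD, set per campaign, cut at about 8.5% in these data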;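 also: 0% = DMSO-only wells as the low control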
DSG3 Ab inh: blocks pemphigus antibody binding to human desmoglein-3; binding (percent of control), % at 10 µM; DSG3-coupled beads, scFv-anti-DSG3-GFP binding, flow cytometry; active compounds read low; actives 0.48% (n = 310,000); P32926;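 active = binding more than 3 SD below its plate's average and above zero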;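 also: hits lower antibody fragment binding to DSG3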
MPTP block: inhibitors of mitochondrial permeability transition pore | actives 1.4% (n = 360,000) | inhibition, % at 10 µM | isolated mouse mitochondria, Ca2+ swelling absorbance, 30 min | AID 602449;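 active = inhibition of 50% or more, scaled per plate between neutral and stimulator controls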;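 also: 0% = DMSO wells given calcium and 100% = 1 mM EGTA wells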
proKLK7 act: proKLK7 (human) activation, primary screen; P49862; actives 0.9% (n = 370,000); purified proKLK7, EDANS-DABCYL substrate fluorescence; 100% is mature enzyme control, 0% vehicle; activation, % at 7 µM;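 active = activation above the mean of all tested compounds plus 3 SD, computed per campaign excluding outliers beyond control limits, cut at about 13% in these data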
Target sequence (P49862 whole entry, looked up): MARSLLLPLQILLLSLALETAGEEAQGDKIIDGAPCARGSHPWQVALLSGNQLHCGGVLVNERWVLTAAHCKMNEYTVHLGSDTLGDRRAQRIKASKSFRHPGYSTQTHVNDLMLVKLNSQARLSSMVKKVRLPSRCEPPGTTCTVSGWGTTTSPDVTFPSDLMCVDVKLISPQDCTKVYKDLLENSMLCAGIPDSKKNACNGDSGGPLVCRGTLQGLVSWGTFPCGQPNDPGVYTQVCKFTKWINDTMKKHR
rCAG RNA binder: r(CAG) repeat RNA binding. TO-PRO-1 dye displacement fluorescence. inhibition, % at 3 µM. actives 1.3% (n = 370,000);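 active = inhibition above the plate cutoff, the mean of all test compounds on that plate plus 3 SD, cut at about 35% in these data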;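 also: 0% = DMSO alone and 100% = 100 µM mitoxantrone as full dye displacement; higher means more dye released from RNA so lower well fluorescence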
ADAM10 inh: inhibitors of human ADAM10. O14672. recombinant ADAM10, EDANS/DABCYL FRET peptide cleavage, 3 h. inhibition, % at 7 µM. actives 0.62% (n = 370,000);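 active = inhibition above a per-campaign cutoff equal to the mean of compounds falling between control-based bounds plus 3 SD, cut at about 20% in these data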;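 also: 0% = DMSO wells while the 100% control is not disclosed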
ADAM10 counter: inhibits human ADAM10 in ADAM17 exosite counter-screen; recombinant ADAM10, EDANS/DABCYL FRET peptide cleavage, 3 h; inhibition, % at 6.95 µM; AID 743256; shares compounds with ADAM17 inh; actives 47% (n = 2,900);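 active = mean inhibition over the triplicate runs exceeds the activity threshold set in the earlier primary screen, cut at about 20% in these data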;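 also: 0% = DMSO wells and 100% = marimastat wells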
ADAM17 confirm: confirmation of inhibitors of human ADAM17; shares compounds with ADAM17 inh; recombinant ADAM17, EDANS/DABCYL QFRET peptide cleavage; inhibition, % at 6.95 µM; actives 65% (n = 2,900); AID 743257;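 active = mean inhibition across replicates above the hit cutoff set in the primary screen, cut at about 8.5% in these data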;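 also: 0% = DMSO wells and 100% = marimastat wells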
Active calls of the source: *; x = no result given. In the library only some 4.7% were active in any assay of this set; here they are far more common.

SMILES	ADAM17 inh	DSG3 Ab inh	MPTP block	proKLK7 act	rCAG RNA binder	ADAM10 inh	ADAM10 counter	ADAM17 confirm
O=C(CCn1nc(-c2ccccc2)c2ccccc2c1=O)N1CCN(c2ccccc2)CC1	10.0*	165.8	0.6	0.5	-1.0	12.5	5.9	8.2
CCOc1ccc(NC(=O)CN(C)CC(=O)Nc2cc(Cl)ccc2C#N)cc1OCC	9.0*	73.4	-4.9	0.4	-0.3	11.9	1.1	1.5
Cc1ccc(Cn2c(C(C)Nc3nc(C)cs3)nc3cc(Cl)c(Cl)cc32)cc1 (stereo not given)	3.2	x	x	-0.4	9.1	4.7	x	x
Cc1ccc(C(=O)N2CCCCC2C(=O)O)cc1S(=O)(=O)N1CCCCC1 (stereo not given)	-2.8	95.8	-3.0	-0.8	3.4	-12.6	x	x
C[C@H](NC(=O)c1nc[nH]c1C(=O)N[C@@H](Cc1ccccc1)C(=O)OCc1ccccc1)C(=O)OCc1ccccc1	10.6*	105.0	-0.7	-0.1	3.8	15.9	32.5*	19.0*
CCN(C(=O)COC(=O)c1cc(=O)c2ccccc2o1)c1c(N)n(Cc2ccccc2)c(=O)[nH]c1=O	0.4	112.9	-1.7	-0.1	-2.0	-6.3	x	x
COCCCNC(=O)C[C@H]1C[C@@]2(C(=O)OC)C(=C[C@H](COCc3ccccc3)O[C@@H]2C)N(CCC2=CCCCC2)C1=O	2.4	x	x	0.2	1.4	4.2	x	x
Cc1cc(S(=O)(=O)NCc2ccccc2)ccc1OCC(=O)Nc1cccc([N+](=O)[O-])c1	8.7*	102.3	24.8	0.2	8.3	18.3	34.7*	22.4*
CC(C)Cc1nnc(NC(=O)CCC(=O)NC2CCCc3ccccc32)s1 (stereo not given)	-1.1	108.6	-1.5	-0.6	-4.6	-0.7	x	x
COC(=O)c1cccc(N2C(=O)C[C@](Sc3ccc(OC)cc3)(C(=O)N3CCOCC3)[C@H]2c2ccc(OC)cc2)c1	13.6*	x	x	0.9	8.1	17.5	16.6	8.6
Cn1c(=O)c(Nc2ccc(O)cc2)c2c3c(cccc31)C(=O)c1ccccc1-2	9.2*	77.5	5.5	0.4	-43.0	17.0	19.2	15.2*
CCC(C)NC(=O)CSc1nnc(-c2cc(OC)c(OC)c(OC)c2)o1 (stereo not given)	2.0	x	x	0.1	0.5	0.5	x	x
Cc1ncc(N=Nc2ccccc2Cl)c(-c2ccccc2)n1	-1.9	95.9	0.2	-0.6	0.1	2.8	x	x
O=C(CN(C1CC1)S(=O)(=O)c1ccc(S(=O)(=O)NC2CCCCC2)cc1)Nc1ccccc1	5.4	114.6	0.6	0.2	0.8	10.2	x	x
CC(C)c1ccc(S(=O)(=O)Nc2ccc3c(c2)OCO3)cc1	12.4*	103.7	1.4	0.5	7.2	7.9	8.4	6.4
O=C(Cn1nnc(N2CCOCC2)n1)NN=Cc1ccccc1Cl	-5.6	x	x	0.4	2.1	-4.7	x	x
O=C(O)c1ccc(CNS(=O)(=O)c2ccc3ccccc3c2)cc1	-2.9	x	-0.2	0.3	0.5	-1.0	x	x
CCOC(=O)N1CCN(C(=O)C[C@@H]2C[C@@]3(C(=O)OCC)CCC=C3N(Cc3ccccc3)C2=O)CC1	-1.8	x	-1.8	0.2	1.1	-12.1	x	x
COC(=O)[C@]12C[C@H](CC(=O)NCc3ccccc3)C(=O)N(Cc3cccc4ccccc34)C1=C[C@H](C1CCCC1)O[C@@H]2C	10.4*	x	x	1.1	8.2	17.4	25.1*	17.1*
Cc1ccc(NC(=O)c2cc(S(=O)(=O)NCCC3=CCCCC3)ccc2F)cc1	14.1*	125.1	20.2	0.4	2.8	22.9*	34.4*	18.1*
N#Cc1c(-c2ccccc2)c(-c2ccccc2)nn(CC(=O)NNC(=O)Nc2ccc(Cl)c(Cl)c2)c1=O	14.7*	110.7	4.6	2.0	23.0	8.8	27.1*	18.1*
COc1cccc(-c2ccnc3[nH]n(-c4ccccc4)c(=O)c23)c1	-0.3	90.6	0.2	0.6	-0.2	-3.4	x	x
CCOc1ccc(CN(C)C(=O)c2ccc(S(=O)(=O)N(C)c3ccccc3OC)cc2)cc1	17.9*	94.0	1.7	0.0	1.7	16.3	4.0	4.8
CCN(CC)C1Oc2cc3c(cc2C(c2cc(OC)c(OC)c(OC)c2)C1C)OCO3 (stereo not given)	9.9*	95.5	3.8	0.2	0.6	9.1	11.0	9.9*
Cc1ccc(NC(=O)NNC(=O)CCn2nc(C)c([N+](=O)[O-])c2C)cc1C	-1.3	x	x	-0.5	0.9	-7.1	x	x
SMILES	ADAM17 inh	DSG3 Ab inh	MPTP block	proKLK7 act	rCAG RNA binder	ADAM10 inh	ADAM10 counter	ADAM17 confirm
CC(=O)NC(c1cccs1)c1cc([N+](=O)[O-])c2cccnc2c1O (stereo not given)	10.6*	103.5	-1.7	0.2	18.3	14.9	36.4*	18.9*
COC(=O)[C@]12C[C@H](CC(=O)NCc3ccccc3)C(=O)N(Cc3ccco3)C1=C[C@H](COCc1ccccc1)O[C@@H]2C	10.2*	x	x	0.2	14.5	6.5	26.6*	11.7*
O=C1NC[C@@H](Cc2cccc3ccccc23)N(CCCCC2CCCCC2)C1=O	10.7*	101.2	-2.6	0.6	-0.8	11.7	5.3	3.9
Nc1nc2cc(S(=O)(=O)NC3=NCCCCC3)ccc2s1	-2.2	97.2	0.1	-0.3	6.8	-2.0	x	x
COc1ccc(O)c(/C=N/NC(=O)c2ccc(CSc3nc(C)cc(C)n3)cc2)c1	13.9*	103.9	9.4	-2.8	17.9	19.2	9.7	9.5*
COC(=O)C1=C(C)N(Cc2ccc(C(F)(F)F)cc2)C(=NCC2CC2)NC1c1ccccc1C(F)(F)F (stereo not given)	2.8	x	x	0.1	3.4	5.1	x	x
CCOC(=O)CC[C@H]1CC[C@]2(CCCN(S(=O)(=O)c3ccccc3)C2)O1	-1.9	x	x	0.0	0.6	-6.8	x	x
c1ccc(Cn2ccc3ccc(-c4ccc5ccn(Cc6ccc7ccccc7c6)c5c4)cc32)cc1	-12.2	x	x	-3.1	20.7	-32.4	x	x
COc1ccc(-c2cn[nH]c2-c2ccc(OCc3ccc([N+](=O)[O-])cc3)cc2O)cc1OC	9.8*	92.2	18.9	0.2	11.6	10.7	25.2*	13.9*
FC(F)(F)c1ccccc1Cc1c(-c2ccccc2)nc2ccc(Cl)cn12	-9.3	x	-0.1	-0.7	16.9	-17.0	x	x
COC(=O)c1ccccc1NS(C)(=O)=O	-3.8	101.5	-0.8	-0.5	2.5	0.7	x	x
CC(C)(C)OC(=O)C[C@@H]1C/C=C\C[C@H](CC(=O)N[C@H](CO)Cc2ccccc2)C(=O)N2CCC[C@H]2COC1=O	9.2*	103.0	-2.1	0.0	-5.1	4.8	4.5	11.0*
Cc1cc(C2(c3ccc(O)c(C)c3)OC(=O)c3ccccc32)ccc1O	11.0*	109.7	-20.5	-0.3	10.7	9.0	17.9	10.7*
COc1cc(OC)cc(-c2cn[nH]c2N)c1	9.1*	106.4	-1.1	-0.2	10.1	14.0	13.5	13.2*
